# Bioassay records from PubChem.
# Only some compounds are listed: those with a hit (about 7.8% of all), similar ones and a draw of the others.
# Lassa entry inh = qHTS for Inhibitors of binding or entry into cells for Lassa Virus | Lassa virus pseudotype entry inhibition, cell reporter | Potency, µM (top dose mostly 37.9 µM), without a hit: at the top dose activity change, negative = inhibition, actives largely listed as inhibitors | 300,000 tested, 1.2% active | AID 540256, 2011; calls by dose curve; tested in HEK293 cells; note: potency is the fitted concentration of half-maximal effect; nearly all actives have a fitted effect of over 50% in size
# HCMV inh = qHTS Assay for inhibitors of the human cytomegalovirus (HCMV); activity change, negative = inhibition, % at 57.5 µM; AID 1259415, 2018; HFF cells, HCMV-luciferase reporter, 72 h; active compounds read low; 410,000 tested, 4.5% active; in the data active = activity change below about -60%; inconclusive = no clear call, values can overlap the other calls; inactive = above about -39%
#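 Screen run at 2 compound doses on HFFs infected with reporter HCMV, MOI 1 PFU/cell. Luciferase activity from cell lysates at 72 h post infection gave inhibition relative to buffer-only and Salinomycin wells.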
# HCV inhibitor = qHTS Assay for Inhibitors of Hepatitis C Virus (HCV); Huh7.5.1 HCVcc-Cre infection, luciferase reporter, 44 h; Potency, µM (doses to about 41.8 µM), inactives show top-dose activity change, negative = inhibition, hits mostly inhibitors; 340,000 tested, 3.4% active; active = well fitted inhibition curve with a large enough effect; inconclusive = small, poorly fitted or top-dose-only effect, or another doubt; inactive = no such curve, though single readings can be large or run the other way; note: potency is the fitted concentration of half-maximal effect
#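 1,000 cells/well; 4 h culture; + compound; + HCVcc-Cre (~0.5 moi); 44 h; luciferase substrate, RT 15 min; read 15 sec.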
# Marburg entry inh = qHTS for inhibitors of binding or entry into cells for Marburg Virus | Potency, µM (doses to about 37.8 µM), without a hit: at the top dose activity change, negative = inhibition, most hits filed as inhibitors | AID 540276, 2011 | Marburg virus pseudotyped entry inhibition, cell reporter | 300,000 tested, 1.8% active; calls by dose curve; tested in HEK293 cells; note: potency is the fitted concentration of half-maximal effect
# VACV mCherry inh = qHTS for Stage-Specific Inhibitors of Vaccinia Orthopoxvirus: mCherry Reporter Primary qHTS | Vaccinia virus mCherry reporter infection, fluorescence | Potency, µM (series often up to 36.5 µM), without a hit: at the top dose activity change, negative = inhibition, usual class: inhibitors | 310,000 tested, 0.63% active | AID 720579, 2013; calls by dose curve; tested in A549 cells; note: potency is the fitted concentration of half-maximal effect; nearly all actives have a fitted effect of over 35% in size
# VACV Venus inh = qHTS for Stage-Specific Inhibitors of Vaccinia Orthopoxvirus: Venus Reporter Primary qHTS. Vaccinia virus Venus reporter expression, fluorescence. Potency, µM (doses to about 36.5 µM), without a hit: top-dose activity change, negative = inhibition, most hits filed as inhibitors. 330,000 tested, 0.46% active. AID 720580, 2013; calls by dose curve; tested in A549 cells; note: potency is the fitted concentration of half-maximal effect; nearly all actives have a fitted effect of over 30% in size
# Active calls of the source: *; i = inactive; ? = inconclusive; / = no result given; [ ] = dose if it differs, or a comment. % is set by controls: 0 for no effect and ±100 for the full control effect.
SMILES,Lassa entry inh,HCMV inh,HCV inhibitor,Marburg entry inh,VACV mCherry inh,VACV Venus inh
CN(C)CC(C)(O)c1ccc2c(c1)CN(Cc1cnn(-c3ccccc3)c1)CCO2 (stereo not given),/,/,/,/,-13%,13%
CN(C)/C=N/C(=S)Nc1ccc(Cl)cc1Cl,?,-9,14µM*,-13%[46.1 µM],-25%,-9%
CCC1(C)Cc2c(sc3nnn(Cc4ccccc4Cl)c(=O)c23)CO1 (stereo not given),?,-60*,?,?,/,/
CCN(CC)CCCn1c(=S)[nH]c2cc(Cl)ccc2c1=O,0%,-9,7.1µM*,-18%,/,/
Fc1ccc(-c2ncn(C3CCNCC3)c2-c2ccnc(Oc3ccc(F)c(F)c3)n2)cc1,22µM*,/,/,/,/,/
Clc1cccc(CNc2nnnn2-c2ccccc2)c1,-2%,-84*,?,?,-25%,-23%
COc1ccc(C(=O)/C=C/C(=O)N(CC(=O)NC2CCCCC2)Cc2ccccc2)c(O)c1,4µM*,-99*,?,?,i,-13%
CCCCc1ccc(NC(=O)c2ccc3c(c2)CCN3S(=O)(=O)CC)cc1,?,-64*,/,1%[46.1 µM],?,?
NNC(=O)c1ccc(CSc2cccc3cccnc23)cc1,19%,-1,5%,2%[46.1 µM],-5%,-13%
Cn1cc(C(N)=O)c2ccccc21,/,17,16%,/,-13%,-14%
CCCCc1ncc(CN2CCC(CC3CCCCO3)(C(=O)OCC)CC2)[nH]1 (stereo not given),26%[46.1 µM],-25,7%,?,i,-9%
COc1cc(=O)n2c(c1C(=O)NCc1ccco1)CCN(Cc1ccc(F)cc1Cl)CC2,/,/,/,/,-6%,-8%
CCC[C@H]1[C@@H](NS(=O)(=O)c2ccc(C#N)cc2)CC[C@@]23CCCN2C(=O)CCC[C@@H]13,/,-2,/,/,/,/
COc1ccc(CNc2n[nH]c(-c3ccco3)n2)cc1OC,-16%[46.1 µM],60,/,-7%[46.1 µM],-7%[7.34 µM],-6%[7.34 µM]
CC(C)(C)c1ccc(/C=N/NC(=O)Cc2c[nH]c3ccccc23)cc1,?,52,?,15µM*,/,/
COC(=O)c1cc(Sc2c(Cl)cccc2Cl)ccn1,-24%,-39,14%,11µM*,-24%,-29%
Cc1cc(Cl)c(S(=O)(=O)NC2CCCC2)cc1OCC(=O)NC1CCCCC1,?,-90*,7.1µM*,?,/,/
COc1cccc(/C=N/NC(=O)CSc2cccc3cccnc23)c1,/,-92*,?,/,/,/
Cc1nc2ccccc2n1CC(=O)NC1CCCCCC1,/,-62*,?,/,/,/
CC(=O)Nc1ccc(Nc2nc(C(F)(F)F)nc3c2nnn3Cc2ccccc2Cl)cc1,-5%[46.1 µM],-72*,?,-28%[46.1 µM],?,-21%
O=C(CCl)NCCCCCCCCCNC(=O)CCl,?,-100*,?,8.9µM*,14µM*,5.6µM*
COc1ccc(CCNC(=O)c2ccc3c(c2)N(Cc2ccc(Cl)cc2)C(=O)c2ccccc2S3)cc1OC,-29%[46.1 µM],?,/,/,-21%,-16%
c1ccc2c(c1)OCC(c1csc3ncnc(N4CCCCC4)c13)O2 (stereo not given),-18%,-88*,5%,?,-9%,3%
COc1cccc(-c2csc3ncnc(Sc4nnnn4C)c23)c1,/,-99*,/,/,/,/
CC(OC(=O)c1cccs1)C(=O)Nc1nc(-c2ccccc2)cs1 (stereo not given),?,13,-3%,-5%[46.1 µM],-14%,-2%
SMILES,Lassa entry inh,HCMV inh,HCV inhibitor,Marburg entry inh,VACV mCherry inh,VACV Venus inh
COC(=O)c1ccccc1NC1=C/C(=N\S(=O)(=O)c2cccs2)c2ccccc2C1=O,4.5µM*,-30,8.9µM*,3.7µM*,?,?
O=C(NCc1ccc(F)cc1)c1cc(Sc2ccc(F)cc2F)nc2ccccc12,?,15,/,/,-9%,-14%
Cc1sc(NC(=O)c2cc(-c3ccc(Cl)cc3)nc3ccccc23)c(C(N)=O)c1C,?,-34,?,?,/,-20%
COC(=O)[C@@]1(C)[C@H]2C(=O)N(Cc3ccccc3)C(=O)[C@H]2[C@H]2CN(C)C(=NC3CCCCC3)N21,/,-12,0.56µM*,/,-26%,-15%
CCC(=O)N1CCc2cc(Br)cc(S(=O)(=O)CCC(=O)NCCc3ccccc3Cl)c21,3%[46.1 µM],-8,/,28%[46.1 µM],-10%,-11%
CCOP(=S)(OCC)N1CCOCCOCCN(P(=S)(OCC)OCC)CCOCCOCC1,?,17,-16%,10µM*,-3%,2%
CCN1C(=NCCCOC(C)C)NC(c2ccccc2)C(C(=O)OC)=C1C (stereo not given),?,/,/,-3%[14.2 µM],/,/
Cc1cc(C)cc(N2C(=O)CS(=O)(=O)C23C(=O)N(Cc2ccc(F)cc2)c2ccc(C)cc23)c1 (stereo not given),?,-5,/,/,-1%,-6%
CCOc1ccc(C(=O)/C=C/c2cn(CN3CCN(C)CC3)c3ccccc23)cc1,-5%,2,?,-25%,-19%,-23%
CCOC(=O)c1c(-c2ccccc2)csc1NC(=O)C1CCCO1 (stereo not given),-21%,10,10µM*,-19%,i,-9%
CC1CCCCC12NC(=O)N(CC(=O)N1CCN(Cc3ccc(C#N)cc3)CC1)C2=O (stereo not given),/,0,10µM*,/,/,/
Cc1ccccc1OCc1nnc(SCC(=O)Nc2ccc3c(c2)OCO3)n1C,-2%,19,-10%,0%,/,/
CCOc1ccc(CNC(=O)C2CCN(C(=O)N3CC(CC)Oc4ccc(C)cc43)CC2)cc1OC (stereo not given),?,-22,/,/,12%,-4%
COc1ccccc1/C=N/NC(=O)c1ccc(Br)cc1,-14%[46.1 µM],-4,-5%,-21%[46.1 µM],?,-15%
O=C(c1ccc(CS(=O)c2ccccc2Cl)o1)N1CCN(C2CCCCC2)CC1 (stereo not given),/,-101*,/,/,-19%,-21%
C/C(=N\Nc1nncc2ccccc12)c1ccc(O)cc1,?,15,7.1µM*,?,?,-2%
COc1ccc(C(O)c2ncc(-c3ccccc3Cl)[nH]2)cc1F (stereo not given),/,-102*,/,/,17%,-7%
CC(Oc1ccc2c(-c3ccccc3)cc(=O)oc2c1)C(=O)NC(Cc1c[nH]c2ccc(O)cc12)C(=O)O (stereo not given),/,-77*,1%,/,4%,-8%
COc1cccc(CNC(=O)c2ccc(-c3nc(CS(=O)c4ccccc4)c(C)o3)cc2)c1 (stereo not given),18%[46.1 µM],17,/,/,-21%,-13%
